Data published in PubChem BioAssay (NCATS).
Calls of active or inactive are those of the source.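 Rule for the calls: active = compounds whose dose series gives a full or clear partial fitted curve of increased nuclear translocation; inconclusive = weak partial curve or effect only at the top dose; inactive = no dose-dependent translocation response.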

biological target: Glucocorticoid receptor (Homo sapiens) (UniProt P04150); experiment: GR-GFP Redistribution (AID 450); details: U2OS GR-GFP nuclear translocation, laser cytometry, 2 h; series mostly up to 20.6 µM
Potency is the fitted concentration of half-maximal effect.

Glucocorticoid receptor (Homo sapiens), sequence (P04150 whole entry, looked up): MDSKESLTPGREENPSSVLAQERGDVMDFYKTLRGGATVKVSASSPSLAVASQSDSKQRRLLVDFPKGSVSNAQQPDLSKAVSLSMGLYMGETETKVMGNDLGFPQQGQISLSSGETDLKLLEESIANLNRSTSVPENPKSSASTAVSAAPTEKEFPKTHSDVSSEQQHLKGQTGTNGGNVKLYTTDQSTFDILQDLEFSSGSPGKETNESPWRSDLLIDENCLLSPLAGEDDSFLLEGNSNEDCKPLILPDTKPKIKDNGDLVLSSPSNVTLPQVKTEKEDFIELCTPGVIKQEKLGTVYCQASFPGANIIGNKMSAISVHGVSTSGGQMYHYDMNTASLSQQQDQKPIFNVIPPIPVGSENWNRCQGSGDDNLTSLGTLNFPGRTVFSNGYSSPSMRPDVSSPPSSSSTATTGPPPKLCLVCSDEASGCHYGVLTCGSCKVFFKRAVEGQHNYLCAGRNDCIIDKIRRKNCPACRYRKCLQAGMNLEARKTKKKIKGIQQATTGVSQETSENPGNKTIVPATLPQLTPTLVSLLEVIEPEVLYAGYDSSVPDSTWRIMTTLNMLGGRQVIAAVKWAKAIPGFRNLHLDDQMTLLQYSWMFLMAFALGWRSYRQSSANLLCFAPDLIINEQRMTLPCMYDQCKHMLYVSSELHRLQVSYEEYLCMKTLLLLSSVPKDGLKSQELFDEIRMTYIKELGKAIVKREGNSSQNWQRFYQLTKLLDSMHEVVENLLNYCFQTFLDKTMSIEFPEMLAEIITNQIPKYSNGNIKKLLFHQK

Potency, inactive:
O=C(c1cccs1)N1CCC(N2CCN(c3ccccc3)CC2)CC1 > 20.6 µM
Cc1nc2c(c(=O)n1CC1CCCO1)c1nc3ccccc3nc1n2Cc1ccc2c(c1)OCO2 (stereo not given) > 20.6 µM
O=c1[nH]c(=O)n(Cc2ccco2)c2c1C(C(F)(F)F)(C(F)(F)F)N=C(c1ccco1)N2 > 20.6 µM
CSC1=Nc2sc3c(c2C2=NCCN12)CC(C)(C)OC3 > 20.6 µM
Cc1ccc(-n2c(=O)c3c4c(sc3n3c(C)nnc23)COC(C(C)C)C4)cc1 (stereo not given) > 20.6 µM
CC1CCN(c2[nH]c(=S)c(C#N)c3c2CCCC3)CC1 > 20.6 µM
CCCCc1c(O)nc(SCCN(C)C)n(-c2ccccc2)c1=O > 20.6 µM
O=C1C=C(N2CCN(C3=CC(=O)CCC3)CC2)CCC1 > 20.6 µM
COC(=O)c1ccc(Oc2nc3ccccc3n3c(C)nnc23)cc1 > 20.6 µM
COCCCNC(=O)c1c(N)n(/N=C/c2ccccn2)c2nc3ccccc3nc12 > 20.6 µM
CCCCOc1ccc(C(=O)OC2CC(C)N(C)CC2C)cc1 (stereo not given) > 20.6 µM
COc1cccc(-c2nc(N3CCC(C)CC3)c3ccccc3n2)c1O > 20.6 µM
C=CCn1c(=S)[nH]c2nc3c(cc2c1=O)CCCC3 > 20.6 µM
CCSc1nc2sc3c(c2c2nnc(SCC(=O)NCc4ccco4)n12)CCCC3 > 20.6 µM
COc1ccc(N2CCN(c3oc(COc4ccc(Cl)cc4)nc3C#N)CC2)cc1 > 20.6 µM
COC(=O)CN(c1nc(C)c(Cl)c(OC)n1)S(=O)(=O)c1ccc(C)cc1 > 20.6 µM
COc1ccc(CN(C#N)c2nc(SC)nc(N(C)C)n2)cc1 > 20.6 µM
Cc1nc(-c2cn[nH]c2)c2cc(C)oc2n1 > 20.6 µM
C[C@]12CC[C@@H]3c4ccc(O)cc4C(=O)C[C@H]3[C@@H]1CC[C@@H]2O > 20.6 µM
O=c1c2ccccc2[nH]c(=S)n1CCN1CCC(=C(c2ccc(F)cc2)c2ccc(F)cc2)CC1 > 20.6 µM
CC1(C)Cc2nc(NCCCO)c(C#N)cc2CO1 > 20.6 µM
CCOC(=O)c1[nH]c2cc(OC)c(OC)cc2c1NC(=O)C(C)N1CCN(Cc2ccccc2)CC1 (stereo not given) > 20.6 µM
CC(C)C(=O)N1CCN(c2nc(-c3ccccc3)c3c(c2C#N)CCCC3)CC1 > 20.6 µM
CCN1CC2=C(OC(N)=C(C#N)C2c2ccccc2)/C(=C\c2ccccc2)C1 (stereo not given) > 20.6 µM
CCOP(=O)(c1ccccc1)c1nc(-c2ccccc2C)oc1N1CCCCC1 (stereo not given) > 20.6 µM
N#Cc1c(SCC(N)=O)nsc1SCc1ccc(Cl)cc1 > 20.6 µM
O=c1c2c3c(sc2n2cnnc2n1Cc1ccccc1)CN(Cc1ccccc1)CC3 > 20.6 µM
O=C(Nc1nc(NC(=O)c2ccco2)n(-c2ccccc2)n1)c1ccccc1 > 20.6 µM
COc1cccc(NC(=O)C2CC(=O)n3cnnc3S2)c1 (stereo not given) > 20.6 µM
C=CCSc1nnc2n(-c3ccccc3OC)c(=O)c3c4c(sc3n12)CCC4 > 20.6 µM
N#CC1=C(N)N(c2ccccc2)C(c2ccccc2)C1(C#N)C#N (stereo not given) > 20.6 µM
Cc1ccc(OCC(=O)N2CCC(N3CCCCCC3)CC2)cc1 > 20.6 µM
CC(C)CNC(=O)c1c(N)n(/N=C/c2ccccn2)c2nc3ccccc3nc12 > 20.6 µM
CCC1CCCCN1c1nc(-c2cccc(OC)c2O)nc2ccccc12 (stereo not given) > 20.6 µM
C=CCOc1nc2c(c(=O)n(C)c(=O)n2C)n1Cc1c(Cl)cccc1Cl > 20.6 µM
O=c1cc(-c2ccco2)nc(-c2cccs2)o1 > 20.6 µM
N#CCSc1nc2sc3c(c2c(=O)n1C1CCCCC1)CCCC3 > 20.6 µM
CC(C)Cc1nc(N2CCCCC2)c(C#N)c2c1CCC2 > 20.6 µM
c1ccc(N2CCN(c3nc(NCc4ccco4)c4ccccc4n3)CC2)cc1 > 20.6 µM
COc1ccc(-n2c(SCC(N)=O)nc3sc4c(c3c2=O)CCN(C)C4)cc1 > 20.6 µM
